Assay outcomes deposited in PubChem BioAssay by several laboratories.
ABHD5-PLIN5 inh: blocks binding of human ABHD5 to perilipin-5 | inhibition, % at 4 µM | Split G. princeps luciferase complementation, luminescence, 4 h | Q00G26+Q8WTS1 | AID 602281 | 0.78% of 360,000 active;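 active means inhibition above the mean inhibition across every tested compound plus 3 SD, cut at about 22% in these data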;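 further: 0% = DMSO only wells and the 100% control is not disclosed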
Target sequence (Q00G26 whole entry, looked up): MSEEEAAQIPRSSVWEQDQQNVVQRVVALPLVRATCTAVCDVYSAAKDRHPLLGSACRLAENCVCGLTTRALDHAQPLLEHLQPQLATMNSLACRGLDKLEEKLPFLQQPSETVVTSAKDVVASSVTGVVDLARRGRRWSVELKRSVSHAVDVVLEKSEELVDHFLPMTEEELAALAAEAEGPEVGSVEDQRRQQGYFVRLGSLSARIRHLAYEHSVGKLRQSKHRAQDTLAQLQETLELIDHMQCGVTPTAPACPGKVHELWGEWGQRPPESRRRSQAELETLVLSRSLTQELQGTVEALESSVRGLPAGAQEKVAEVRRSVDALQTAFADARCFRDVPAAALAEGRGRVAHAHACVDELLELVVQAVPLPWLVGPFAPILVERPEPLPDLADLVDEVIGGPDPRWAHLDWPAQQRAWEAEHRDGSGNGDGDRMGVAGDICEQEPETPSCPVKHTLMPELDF
Target sequence (Q8WTS1 whole entry, looked up): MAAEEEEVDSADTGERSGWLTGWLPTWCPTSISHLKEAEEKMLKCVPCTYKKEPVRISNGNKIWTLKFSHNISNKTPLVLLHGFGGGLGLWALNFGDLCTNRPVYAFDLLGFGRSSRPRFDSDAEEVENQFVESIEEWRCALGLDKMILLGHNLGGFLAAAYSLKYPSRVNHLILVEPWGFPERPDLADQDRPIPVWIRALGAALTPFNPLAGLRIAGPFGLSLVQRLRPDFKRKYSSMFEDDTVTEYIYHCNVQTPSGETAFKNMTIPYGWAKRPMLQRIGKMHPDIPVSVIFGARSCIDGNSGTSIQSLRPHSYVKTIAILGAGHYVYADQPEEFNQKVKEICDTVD
PAX8 reporter: lowers PAX8-driven luciferase in RMG-I cells. RMG-I TPO-luciferase reporter, SteadyGlo, 24 h. inhibition, % at 12.6 µM. 1.2% of 360,000 active. AID 652154;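 active means mean replicate inhibition at least 60% with every replicate also reaching 60%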;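 further: luciferase light reporting Pax8 driven TPO promoter activity; plate controls were median of neutral control wells for no effect and mitoxantrone controls for full effect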
Peg3 promoter: reduces Peg3 promoter-driven luciferase expression in HeLa | HeLa PEG-Prom luciferase reporter, luminescence, overnight | inhibition, % at 20 µM | 1.7% of 360,000 active | AID 588405;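 active means inhibition of at least 50% at 20 µM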
EWS-Fli block: EWS/Fli transcriptional activity inhibition | 0.67% of 350,000 active | inhibition, % at 12.6 µM | A673 NR0B1-luciferase reporter, viability-normalised;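 active means mean inhibition of at least 50% after viability correction, with every replicate also passing that limit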;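 further: firefly luciferase signal divided by Alamar Blue viability fluorescence both relative to DMSO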
TRPM1 prom inh: MITF TRPM1 promoter inhibition in SK-MEL-5 cells; inhibition, % at 12.5 µM; 0.83% of 330,000 active; SK-MEL-5 TRPM1 promoter luciferase, 24 h; AID 488899;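 active means mean inhibition across replicates of 60% or more, whatever share of single replicates reaches that level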
Shn3 inh set2: inhibitors of Schnurri-3 3'UTR reporter in osteoblasts | Clone20 osteoblast Shn3 3'UTR firefly luciferase, 24 h | inhibition, % at 12.5 µM | 0.52% of 360,000 active;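 active means mean inhibition of at least 75% with every replicate also reaching 75%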;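 further: 0% = median of neutral control wells and 100% = pilot-screen positive control compound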
* hit, by the source's call; u = inconclusive; x = no result given; ! = not confirmed by another sample. Most compounds without a hit are left out; they make up all but 3% or so of the library.

SMILES | ABHD5-PLIN5 inh | PAX8 reporter | Peg3 promoter | EWS-Fli block | TRPM1 prom inh | Shn3 inh set2
O=C(C[C@@H]1CC[C@@H]2[C@H](COC[C@H](O)CN2Cc2cccc(F)c2)O1)NCC1CCCCC1 | x | -36.8 | x | -45.4 | x | x
Cc1cc(C(=O)c2ccc(Cl)cc2)c(NC(=O)CCl)s1 | 1.1 | 14.4 | 88.6* | x | 19.6 | 19.2
C[C@H]1CN([C@@H](C)CO)S(=O)(=O)c2ccc(C3=CCCC3)cc2O[C@H]1CN(C)Cc1ccccc1 | x | x | x | 15.5 | x | x
O=C(Nc1ccc(C(F)(F)F)cc1)N[C@H]1CC[C@@H](CC(=O)N2CCCCC2)O[C@H]1CO | x | 4.9 | x | -6.0 | x | x
CC(C)NC(=O)N1[C@H](C#N)[C@@H](c2ccc(C#CC3CC3)cc2)[C@@H]1CO | x | -11.7 | x | -12.6 | x | x
CCCCCc1cc(=O)oc2c(C(CCN3CCCCC3)c3cc(OC)c(OC)c(OC)c3)c(OC)cc(OC)c12 (stereo not drawn) | 17.7 | 78.6* | 90.5* | u | 88.8* | 13.8
CCOC(=O)N1CCN(C(=O)CCN2C(=O)/C(=C\c3cccc(OC)c3)SC2=S)CC1 | 3.0 | 0.5 | 42.6 | -8.6 | -3.7 | -46.3
O=C(NCC[C@@H]1CC[C@@H](NS(=O)(=O)Cc2ccccc2)[C@H](CO)O1)C1CCCC1 | x | 1.1 | x | 0.7 | x | x
CO[C@@H]1CN(C)C(=O)c2ccc(NC(=O)c3cc(C)on3)cc2OC[C@@H](C)N(C(C)=O)C[C@H]1C | x | x | x | -1.6 | x | x
COc1ccc(N2CCN(CC(=O)c3ccccc3)CC2)cc1 | -6.3 | -21.7 | -14.9 | -9.7 | -3.0 | -12.7
COc1ccc(NC(=O)Nc2cccc3c2O[C@@H](CN(C)S(C)(=O)=O)[C@@H](C)CN([C@@H](C)CO)C3=O)cc1 | x | x | x | -21.5 | x | x
O=C(COC(=O)c1c2c(nc3ccccc13)CCN(Cc1ccccc1)C2)Nc1c(F)cccc1F | 1.6 | 73.4* | 50.3* | x | 6.7 | 25.7
Oc1ccc(Cc2ccccc2)c2cccnc12 | 7.3 | 87.0* | 69.1* | 29.0 | x | 57.7
CCNC(=O)C[C@H]1CC[C@H]2[C@@H](COC[C@@H](O)CN2C(=O)Nc2ccc(Cl)c(Cl)c2)O1 | x | -7.4 | x | -14.9 | x | x
CC(C)C(=O)NC(c1cccc([N+](=O)[O-])c1)c1ccc2cccnc2c1O (stereo not drawn) | 12.6 | 77.9* | 63.4* | 33.0 | 61.5* | 89.2*
Cc1nc(SCC(=O)Nc2nccs2)c(C#N)c(C)c1C | -2.4 | 0.0 | 4.9 | 71.9* | 45.9 | 19.4
COc1ccc(-n2c(-c3ccc(Br)cc3)c[n+]3c2CCCCC3)cc1 | 3.3 | 84.4* | 1.2 | 23.6 | 49.2 | 89.1*
CCCCCc1cc(=O)oc2c(C(CCN3CCCC(C)C3)c3ccc(N(C)C)cc3)c(OC)cc(OC)c12 (stereo not drawn) | 13.1 | x | 94.4* | x | 38.0 | 27.5
O=C(NC1CCCCC1)C(c1ccc(F)cc1)N(CCc1ccccc1)C(=O)CN1C(=O)c2ccccc2S1(=O)=O (stereo not drawn) | -4.4 | 8.0 | 79.2* | 12.8 | 64.2* | 22.7
CC1=C(/C=C/C(C)=C/C=C/C(C)=C/C(=O)Nc2ccc(O)cc2)C(C)(C)CCC1 | -13.8 | 41.4 | 61.2*! | u | -2.9 | 58.0
O=C(/C=C/c1cn(CC(O)CN2CCCCC2)c2ccccc12)c1cccs1 (stereo not drawn) | 12.4 | -6.4 | 72.6* | x | -16.6 | -60.6
Cc1ccc(C(=O)Sc2cccccc2=O)cc1 | -3.0 | 42.5 | 103.0* | 34.0 | 83.2* | 95.6*
O=[N+]([O-])c1ccc(-c2cnc3ccccc3n2)cc1 | -5.0 | -116.9 | -206.6 | -78.7 | -59.5 | -81.2
C=C(C)Cn1c(SCC)nc2ccccc2c1=O | 4.6 | x | 21.4 | x | 2.0 | -5.5
COc1cc(NC(C)CCCN)c2ncccc2c1 (stereo not drawn) | -3.0 | 65.9* | -11.2 | 8.0 | 20.8 | 6.5
SMILES | ABHD5-PLIN5 inh | PAX8 reporter | Peg3 promoter | EWS-Fli block | TRPM1 prom inh | Shn3 inh set2
CC(=O)c1cccc(NC(=O)C2Cc3c(-c4cccc(C(C)=O)c4)ccnc3O2)c1 (stereo not drawn) | 1.3 | 27.0 | 34.8 | 20.9 | x | 56.3
CN(C)CCCNC(=O)c1ccc(Cl)c(S(=O)(=O)N2CCCCCC2)c1 | -10.1 | -10.5 | 90.6* | 2.7 | -12.7 | 11.1
O=C(NC[C@@H]1[C@@H](c2ccccc2)[C@@H](CO)N1Cc1cccnc1)C1CCCCC1 | x | x | x | 2.7 | x | x
CO[C@H]1CC[C@@H]2CCOc3ccc(C#N)cc3C(=O)N(C)C[C@H](OC)[C@H](C)C(=O)N(C)C[C@@H]1O2 | x | 32.9 | x | 1.0 | x | x
O=C(Nc1ccc2nc3n(c(=O)c2c1)CCCC3)c1ccccc1F | 0.7 | -47.8 | -120.3 | -65.0 | -37.9 | -41.3
COc1ccc2cc3cc(C(=O)NCCc4ccc(OC)c(OC)c4)oc3nc2c1 | 4.5 | x | 53.4* | x | 65.1* | 41.0
CSc1ccccc1CNc1nc(NCC2CC2)nc2ccsc12 | 9.5 | 47.9 | 29.4 | 31.3 | x | 76.1
COc1cc(C(=O)N2CCN(c3cc(Cl)ccc3Cl)CC2)cc(OC)c1OC | 5.2 | 15.7 | -36.5 | 59.8* | 5.5 | 19.2
C[C@@H]1CN([C@H](C)CO)C(=O)c2cccc(NC(=O)C3CC3)c2O[C@H]1CN(C)S(C)(=O)=O | x | -38.2 | x | -4.8 | x | x
CNc1nc(NCCOc2ccccc2Cl)c2sccc2n1 | 8.2 | -4.7 | -21.1 | 2.8 | x | 69.6
O=C(Cc1ccncc1)NCC[C@H]1CC[C@H](NC(=O)Nc2ccc(F)cc2)[C@H](CO)O1 | x | 3.1 | x | 1.7 | x | x
O=C1CN(S(=O)(=O)Cc2ccccc2)C[C@@H]2[C@@H](c3ccc(C#CC4CC4)cc3)[C@@H](CO)N12 | x | 79.2* | x | 7.9 | x | x
COc1cc(CNCCc2ccccc2)cc(Cl)c1OCc1ccccc1 | 14.4 | 6.0 | 89.6* | 39.6 | -0.2 | 82.2
C[C@@H]1CCCCO[C@H](CN(C)S(=O)(=O)c2cccs2)[C@@H](C)CN([C@@H](C)CO)C(=O)c2cc(NS(=O)(=O)c3ccc(Cl)cc3)ccc2O1 | x | 68.4* | x | 6.5 | x | x
CC(C1CC1)N(Cc1ccccc1)C(=S)Nc1cccc(C(F)(F)F)c1 (stereo not drawn) | -14.0 | 118.1* | 20.9 | 3.4 | 11.5 | 34.7
O=C(N/N=C/c1cc([N+](=O)[O-])ccc1O)c1cc(-c2ccccc2)nc2ccccc12 | 1.8 | 7.5 | 47.4 | -0.8 | 47.9 | 87.5*
